# Laboratory results published in PubChem BioAssay AID434990 (Southern Research Specialized Biocontainment Screening …, 2010).
# Active and inactive are the calls of the source.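 How the source made its calls: active means inhibition above 40% at one or more tested concentrations in the dose response counterscreen; inactive means inhibition below 40% at every dose tested.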
# Assay: nmpC-GFP reporter inhibition in S. Typhimurium, SAR follow-up, counter-screen for PhoP regulon inhibitor project, synthesized compounds, round 3 (AID 434990)
# Settings: S. Typhimurium counter-screen GFP reporter fluorescence, 4 h; series mostly up to 150 µM; inhibition: at the top concentration
row,SMILES,inhibition
1,N#Cc1ccccc1NC(=S)NCc1ccc(Cl)cc1,-2.55% (inactive)
2,O=C(Nc1cccc(I)c1)N1CCCN(Cc2ccccc2F)C1,18.6% (inactive)
3,O=C(Nc1cccc(C(F)(F)F)c1)N1CCCN(Cc2ccccc2F)C1,13.3% (inactive)
4,O=C(Nc1cccc(F)c1)N1CCCN(Cc2ccccc2F)C1,14% (inactive)
5,O=C(Nc1ccc(I)cc1)N1CCCN(Cc2ccccc2F)C1,9.87% (inactive)
6,N#Cc1ccc(NC(=S)NCc2ccc(Cl)cc2)cc1,-11.5% (inactive)
7,O=C(Nc1ccc(Cl)cc1)N1CCCN(Cc2ccc(Br)cc2)C1,1.9% (inactive)
8,COc1ccccc1CNC(=S)Nc1ccncc1,-1.11% (inactive)
9,Cc1cccc(NC(=O)N2CCCN(Cc3ccccc3F)C2)c1,12.2% (inactive)
10,Cc1ccccc1CNC(=S)Nc1ccncc1,-2.17% (inactive)
11,S=C(NCCc1ccc(Cl)cc1)Nc1ccncc1,-5.69% (inactive)
12,Cc1ccc(NC(=O)N2CCCN(Cc3ccccc3F)C2)cc1,-1.1% (inactive)
13,O=C1C2=C(Nc3ccccc3SC2c2cccc(I)c2)c2ccccc21 (centres undefined),-79.9% (inactive)
14,O=C(Nc1ccc(Cl)cc1)N1CCCN(Cc2ccccc2Br)C1,0.23% (inactive)
